# Only some compounds are listed: those with a hit (about 8% of all), similar ones and a draw of the others.
# KB-V1 cytotox = KB-V1 MDR subline cytotoxicity; KB-V1 MDR cells viability, CellTiter-Glo, 72 h; Potency, µM (highest dose often 46.1 µM), usual class: cytotoxic; 3.4% of 400,000 active; note: nearly all actives have a fitted effect of over 60% in size
#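 Drug-selected KB-V1 cells, grown in DMEM lacking phenol red with 10% FBS, receive compound titrations; after three days at 37 degrees C, surviving cell ATP is quantified by CellTiter-Glo luminescence and responses normalized and curve-fitted.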
# MCF10A rerep = DNA re-replication induction in MCF 10a cells; MCF 10A DNA re-replication, Hoechst nuclear intensity, 48 h; Potency, µM (highest dose often 46.1 µM), actives largely listed as activators; 2.9% of 350,000 active; note: nearly all actives have a fitted effect of over 50% in size
# KB-3-1 cytotox = KB-3-1 parental cell cytotoxicity; KB-3-1 viability, CellTiter-Glo ATP luminescence, 72 h; Potency, µM (series often up to 46.1 µM), hits mostly cytotoxic; 1.4% of 400,000 active; note: nearly all actives have a fitted effect of over 60% in size
#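 Using CellTiter-Glo luminescence, growth of non-resistant KB-3-1 adenocarcinoma cells is assessed 72 h after pin-tool compound addition at 37 °C. Normalized responses across the concentration series yield fitted curves.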
# SW480 rerep = induces DNA re-replication in SW480 colon adenocarcinoma cells | 1.8% of 340,000 active | Potency, µM (titrated, usually from 46.1 µM), actives largely listed as activators | AID 624297 | SW480 DNA re-replication, Hoechst DNA content imaging, 48 h; note: nearly all actives have a fitted effect of over 55% in size
#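 DNA re-replication was detected as more nuclei of elevated Hoechst intensity after 48 hr exposure to compound (23 nL pinned per well of 250 cells).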
# HT1080NT lethal = kills 2HG-producing HT-1080-NT fibrosarcoma cells. 1.6% of 360,000 active. AID 686970. HT-1080-NT fibrosarcoma viability, CellTiter-Glo ATP luminescence, 48 h. Potency, µM (doses to about 46.1 µM), actives largely listed as cytotoxic;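 note: NT is the 2HG producing partner of a matched IDH1 knockdown line; nearly all actives have a fitted effect of over 55% in size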
#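 A 48-hour cytotoxicity screen used HT-1080-NT cells plated 2 hours before compound delivery. ATP-based CellTiter-Glo luminescence measured viability, normalized to DMSO and no-cell controls.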
# HT1080 IDH1KD tx = HT-1080 IDH1 knockdown cell toxicity (counter line); HT-1080 IDH1 knockdown viability, ATP luminescence, 48 h; Potency, µM (series often up to 46.1 µM), hits mostly cytotoxic; 2% of 360,000 active
#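 % activity derives from luminescence (CellTiter-Glo), normalised to DMSO and no-cell wells. HT-1080-IDH1KD cells, 750/well, had 48 h compound exposure at 37 °C.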
# Numbers stand for hits; 0 = inactive; ? = inconclusive; - = no result given; ! = not confirmed by another sample; [ ] = remark or other dose. Calls come from the whole dose curve; as a rule, active = well fitted curve in the direction sought with a large enough effect; inconclusive = small, poorly fitted or top-dose-only effect, or another doubt; inactive = no such curve, though single readings can be large; an effect the other way counts as inactive or inconclusive.
SMILES,KB-V1 cytotox,MCF10A rerep,KB-3-1 cytotox,SW480 rerep,HT1080NT lethal,HT1080 IDH1KD tx
CC(=NNc1ccc2ccccc2n1)c1ccccc1O,4.11µM,?,0,?,0,0
COC(=O)c1c(-c2ccc(Br)cc2)noc1N,0,?,?,?,?,?
CC(O)CN(CC(C)O)c1ccc2c(c1)Cc1cc([N+](=O)[O-])ccc1-2 (stereo not drawn),0,12µM,0,8.2µM,0,?
CCOc1ccc2ccccc2c1/C=N\NC(=O)c1ccc([N+](=O)[O-])cc1,0,0,0,23.1µM,0,0
CC1(c2nnc(-c3ccccc3)o2)CC(c2ccc(Cl)cc2)=NO1 (stereo not drawn),0,0,0,0,0,0
CN(c1ccccc1C(=O)O)S(C)(=O)=O,0,0,0,0,0,0
Cc1ccccc1-c1noc(-c2ccc(N3CCN(C)CC3)c([N+](=O)[O-])c2)n1,0,-,0,-,-,-
Cn1c(=O)[nH]c2cc(-c3noc(-c4cccc(Cl)c4)n3)ccc21,0,-,0,-,-,-
Cc1ccc(C2Oc3ccccc3C3=C2C(c2cccs2)n2ncnc2N3)cc1 (stereo not drawn),0,5.8µM,9.2µM,?,20.6µM,?
COc1ccc(C2C(C#N)=C(C)NC3=C2C(=O)c2ccccc23)cc1 (stereo not drawn),0,0,0,0,0,0
N#CC1=C(N)C(C#N)(C#N)[C@H](c2ccoc2)[C@H]2CN(Cc3ccccc3)CC=C12,?,7.3µM,5.2µM,16µM,?,2.6µM
Nc1ncnc2c1ncn2[C@@H]1O[C@H](COP(=O)(O)O)[C@@H](O)[C@H]1O,?,0,0,?,?,?
CCCC(=O)NC(c1ccc(OC)c(OC)c1)c1cc(Cl)c2cccnc2c1O (stereo not drawn),23µM!,8.2µM,?,1.8µM,?,?
Cc1ccnc(NC(=S)N2CCN(c3ccc(N)cc3)CC2)c1,0,-,0,-,-,-
COc1ccccc1Nc1nc(N)nc(CSc2nc(C)cc(C)n2)n1,13µM,0,?,0,0,0
COc1ccc(CCN2C(=S)NC3CC2(C)Oc2ccc([N+](=O)[O-])cc23)cc1OC (stereo not drawn),6.51µM,0,0,16.4µM,0,?
O=C(Cc1ccccc1)NCC(=O)N/N=C/c1ccc([N+](=O)[O-])s1,?,0,?,15µM,0,?
COc1ccc(CC(N)c2csc(NC(=O)c3ccc(OC)cc3)n2)cc1 (stereo not drawn),0,-,0,-,?,0
CCC(C)NCCOCCOc1ccc(Cl)cc1Br (stereo not drawn),0,0,0,0,21µM,?
COc1ccc(-c2n[nH]c(=S)n2/N=C/C=C/c2ccccc2OC)cc1,18µM,4.6µM,10µM,?,0,0
Oc1ccc(Br)cc1-c1cc(-c2ccccc2)n[nH]1,0,?,0,?,29µM,21µM
CC(C)(C)c1ccc(C(=O)CC(=O)c2cc(Cl)ccc2O)cc1,2.6µM,?,5.8µM,?,?,?
COc1ccc(NC(=O)C2CC(c3ccc(OC)c(OC)c3)=NO2)cc1OC (stereo not drawn),0,0,0,0,0,0
Cc1nn2c(=O)cc(CN(C)c3ccccc3)nc2s1,0,-,0,-,-,-
CCC(C(=O)N1CCN(c2cc(Cl)ccc2C)CC1)n1nc(C)n2c(cc3occc32)c1=O (stereo not drawn),10.3µM,-,10.3µM,-,-,-
SMILES,KB-V1 cytotox,MCF10A rerep,KB-3-1 cytotox,SW480 rerep,HT1080NT lethal,HT1080 IDH1KD tx
COc1cccc(Nc2nc(C(N)CC(C)C)cs2)n1 (stereo not drawn),0,-,0,-,?,16µM
COc1ccc(Br)cc1/C(C)=N/NC1=NCCN1,?,?,?,0,0,?
CCCC[C@H](O)c1ccccc1,-,0,-,0,-,-
NC(=O)CN1CCN(c2cccc(Cl)c2)CC1,0,0,0,0,0,0
CCCC(NC(=O)CCl)c1ccccc1 (stereo not drawn),0,0,0,0,?,?
CC(C)(C)OC(=O)N1CCC(c2c(C(=O)N3CCN(c4ccccn4)CC3)cnn2-c2ccccc2Cl)CC1,0,-,0,-,-,-
COCCNC(=O)CCn1c(=O)c2cc(OC)c(OC)cc2n(CC(=O)Nc2ccccc2OC)c1=O,0,-,0,-,-,-

# Screening data from PubChem.
